NPC1 promoter act: NPC1 promoter activation; Huh7 NPC1 promoter luciferase reporter, 24 h; Potency, µM (titrated, usually from 9.22 µM), usual class: activators; actives 2.4% (n = 320,000); AID 485313; note: nearly all actives have a fitted effect of over 60% in size
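Luminescence from an NPC1 promoter-driven luciferase reporter in stably transfected Huh7 cells was measured after 24 h compound treatment at 37 °C, followed by 10 min ambient incubation with luciferase detection reagent.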
FLuc modulator: firefly luciferase modulation, counter-screen for miR-21 project; P08659; purified FLuc, Km substrates, luminescence inhibition; Potency, µM (series often up to 57.5 µM), usual class: inhibitors; actives 6.9% (n = 360,000); AID 588342; note: nearly all actives have a fitted effect of over 55% in size
Target sequence (P08659 whole entry, looked up): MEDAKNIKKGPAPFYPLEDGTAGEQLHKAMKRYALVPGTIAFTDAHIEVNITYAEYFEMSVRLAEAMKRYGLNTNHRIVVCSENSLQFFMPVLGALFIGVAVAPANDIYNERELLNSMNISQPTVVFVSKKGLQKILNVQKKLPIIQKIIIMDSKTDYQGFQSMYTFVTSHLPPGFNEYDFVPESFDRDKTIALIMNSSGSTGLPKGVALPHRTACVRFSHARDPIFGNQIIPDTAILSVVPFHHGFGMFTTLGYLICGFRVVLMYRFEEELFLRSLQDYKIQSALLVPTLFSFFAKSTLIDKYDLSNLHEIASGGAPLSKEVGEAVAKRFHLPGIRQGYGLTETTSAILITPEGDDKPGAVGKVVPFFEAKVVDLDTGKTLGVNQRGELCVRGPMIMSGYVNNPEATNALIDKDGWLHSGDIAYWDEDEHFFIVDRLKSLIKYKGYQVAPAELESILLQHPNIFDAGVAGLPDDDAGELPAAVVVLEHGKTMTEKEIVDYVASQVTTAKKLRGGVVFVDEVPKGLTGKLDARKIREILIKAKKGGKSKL
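Purified P. pyralis luciferase (10nM final) with 10uM D-luciferin and 10uM ATP (Km levels) in 50mM Tris acetate pH 7.5, 10mM Mg acetate, 0.01% Tween-20, 0.05% BSA; qHTS 6-point titration, ~60 µM downward; luminescence read.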
Rab9 promoter act: Rab9 promoter activation; Huh7 Rab9 promoter-luciferase reporter, luminescence, 24 h; Potency, µM (series often up to 9.22 µM), most hits filed as activators; actives 2.8% (n = 320,000); note: nearly all actives have a fitted effect of over 60% in size
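Promoter activation is measured as luciferase luminescence in Huh7 cells stably transfected with a Rab9 promoter–luciferase construct, following 24 h compound exposure at 37 °C and 10 min reagent incubation at ambient temperature.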
SMN2 splice enh: increases expression of the SMN2 splice variant; HEK293 SMN2-luciferase splicing reporter, luminescence, 30-36 h; Potency, µM (series often up to 46.1 µM), most hits filed as activators; actives 2.8% (n = 210,000); note: nearly all actives have a fitted effect of over 55% in size
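HEK293 cells carry an SMN2 […]–luciferase reporter in which exon 7 inclusion puts luciferase in frame. Cells were plated 10-12 h before compound addition, then incubated 30-36 h at 37C. ONE-Glo luminescence was read; sodium butyrate at 4.5 mM final served as control.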
Luc counter: Kinase-Glo luciferase inhibition (counter-screen); Q27757; Kinase-Glo luciferase, ATP luminescence, 8 min; Potency, µM (highest dose often 38.3 µM), actives largely listed as inhibitors; actives 0.28% (n = 200,000); note: nearly all actives have a fitted effect of over 60% in size
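Compound is pinned into ATP-containing buffer (10 uM ATP, imidazole pH 7.2, 7 mM MgCl2). Kinase-Glo luciferase reagent is then added. Light output is recorded following an 8-min room-temperature incubation.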
ELG1 genotoxic: inducers of genotoxicity in HEK293T ELG1-luciferase cells. HEK293T ELG1-luciferase reporter, luminescence, 16 h. Potency, µM (doses to about 46 µM), most hits filed as activators. actives 1.3% (n = 330,000); note: nearly all actives have a fitted effect of over 60% in size
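HEK293T cells expressing luciferase-tagged ELG1 were treated with compound or DMSO for 16 hr at 37°C. Luciferase activity was then read after 30 min with ONE-Glo at room temperature; rising signal flags genetic stress.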
A number is an active result; . = inactive; ? = inconclusive; / = not tested or not shown; [ ] = remark or other dose. Rows were chosen to be rich in hits. Some 7.3% of all compounds tested hit in one or more screens of this group. Calls come from the whole dose curve; as a rule, active = well fitted curve in the direction sought with a large enough effect; inconclusive = small, poorly fitted or top-dose-only effect, or another doubt; inactive = no such curve, though single readings can be large; an effect the other way counts as inactive or inconclusive.

SMILES	NPC1 promoter act	FLuc modulator	Rab9 promoter act	SMN2 splice enh	Luc counter	ELG1 genotoxic
O=C(Nc1ccccc1)OCc1cc(-c2ccccc2Cl)on1	.	13µM	.	?	.	.
COc1cc(/C=N/NC(=S)NCCN2CCOCC2)cc(OC)c1OC	.	.	.	.	.	?
O=c1cc(-c2ccc(O)cc2)oc2cc(O[C@H]3OC(CO)C(O)C(O)C3O)cc(O)c12 (stereo partly drawn)	/	/	/	?	.	/
COc1ccc(C)cc1NC(=O)COC(=O)c1ccc2c(c1)OCO2	.	/	.	/	/	.
CC(c1ccon1)N(C)C(=O)CCc1nnc(Cc2ccc(-c3ccccc3)cc2)o1 (stereo not drawn)	.	?	.	/	.	.
Cc1c(NP(=O)(Oc2ccccc2F)Oc2ccccc2F)c(=O)n(-c2ccccc2)n1C	.	.	.	.	.	.
Cn1c2ccccc2c2ncn(CCCN3CCOCC3)c(=O)c21	.	.	.	?	.	.
Clc1ccc(CN2CCSCC2)cc1Cl	.	.	.	/	/	.
CCN(CC)c1ccc(C(=O)NNC(=O)CN2C(=O)NC(C)(c3ccccc3)C2=O)cc1 (stereo not drawn)	.	5.4µM	.	/	/	.
Clc1cccc(C2Nc3cccc4cccc(c34)N2)c1	.	?	.	/	/	.
Cc1csc(N/N=C/c2ccc(O)c([N+](=O)[O-])c2)n1	.	21µM	.	.	.	?
COc1ccc(/C=N/NC(=S)Nc2ccccc2)cc1	?	11µM	4µM	10µM	.	?
COc1ccc(C2SCC(=O)N2c2nc3ccccc3s2)cc1 (stereo not drawn)	.	?	.	/	.	.
O=C(CNC(=O)c1ccc(Br)o1)NC12CC3CC(CC(C3)C1)C2	.	.	.	/	/	.
COc1cc(/C=C/c2nc3ccc([N+](=O)[O-])cc3s2)ccc1OCC(=O)O	.	2.69µM	.	/	/	.
O=C(Nc1ccc(Oc2ccsc2C(=O)O)cc1)c1ccccc1	.	23.9µM	.	/	/	.
O=C(CSc1nc2ccccc2s1)N1CCCCC1	2.8µM	24µM	3.5µM	20µM	.	?
COc1cccc(NC(=O)c2oc3ccccc3c2NC(C)=O)c1	?	?	3.5µM	?	.	?
COc1ccc(C(=O)Nc2cc3c4c(c2)CC(=O)N4CCC3)cc1	.	21µM	.	/	/	?
O=C(NNC(=O)c1cc(-c2ccc(Cl)c(Cl)c2)nc2ccccc12)Nc1ccccc1	.	6.75µM	.	.	.	.
CN(C)c1ccc(C2NC(=O)c3ccccc3N2)cc1 (stereo not drawn)	.	9.5µM	.	/	/	?
Cc1ccc(C(=O)N/N=C\c2sccc2C)cn1	?	17µM	?	?	.	?
O=S(=O)(Nc1nc2ccccc2nc1NCCO)c1cccc(Cl)c1	.	.	.	.	.	.
COc1cccc(-c2cc(C(=O)N3C(C)CCCC3C)no2)c1 (stereo not drawn)	5µM	11µM	3.2µM	14µM	.	7.1µM
Oc1ccc(/C=N/NC(=S)NC2CC3CCC2C3)cc1 (stereo not drawn)	3.2µM	?	?	/	/	?
SMILES	NPC1 promoter act	FLuc modulator	Rab9 promoter act	SMN2 splice enh	Luc counter	ELG1 genotoxic
COc1cccc(/C=C/C(=O)c2ccc3c(c2)OCCO3)c1OC	3.2µM	0.76µM	?	/	/	?
CCn1cc(C(=O)NCc2ccco2)c(=O)c2cc(S(=O)(=O)N3CCC(C)CC3)ccc21	.	.	.	.	.	.
Cc1ccc(NC(=O)CN2C(=O)NC(C)(c3ccc(Cl)cc3)C2=O)cc1 (stereo not drawn)	.	.	.	/	/	.
Cn1c(=O)[nH]c(=O)c2c1nc(SCCN1CCCCC1)n2CCCc1ccccc1	.	.	.	.	.	.
COc1ccc(/C=N/Nc2nc(N3CCCCC3)nc(N3CCCCC3)n2)cc1[N+](=O)[O-]	.	.	.	.	.	.
CCn1c(CCCOc2ccc(Cl)cc2Cl)nnc1SCC(=O)Nc1cccc(F)c1	.	9.5µM	.	.	.	.
O=C(N/N=C/c1cn(-c2ccccc2)nc1-c1ccc2c(c1)OCCO2)c1ccncc1	?	.	?	11µM	.	?
COc1ccccc1NS(=O)(=O)c1cccc(NC(=O)Nc2ccccc2)c1	.	?	.	.	.	.
COc1cc(S(=O)(=O)NCCCn2ccnc2)ccc1F	.	.	.	/	/	.
Cc1cc2nc(/C=C/c3cccnc3)[nH]c2cc1C	?	2.4µM	?	/	/	2.3µM
O=C(CSc1nnc(CNC(=O)c2ccccc2F)o1)NCc1ccco1	.	.	.	/	/	.
CC(C)(C)OC(=O)n1cc(/C=N/NC(=O)c2ccco2)c2ccccc21	.	9.5µM	.	/	/	.
CCCNC(=O)c1c(CSc2ccccc2)noc1C(=O)NCc1ccccc1	.	.	.	/	/	.
CC(C)Cn1nnnc1S(=O)(=O)CC#N	/	/	/	.	.	/
COc1ccc(-c2nnc(Nc3nc4c(OC)cccc4s3)o2)cc1	.	5.36µM	.	.	.	?
COCCCn1c(C)nnc1SCC(=O)NCc1ccco1	.	.	.	.	.	.
O=C(Nc1ccc2ccccc2c1)c1cccc([N+](=O)[O-])c1	?	12µM	?	/	/	?
COc1ccc(OC)c(N(CC(=O)N2CCCC2)S(=O)(=O)c2ccc(C)cc2)c1	.	.	.	/	/	.
Cc1ccc(OCc2ccc(C(=O)Nc3nccs3)o2)cc1C	?	17µM	?	.	.	.
COc1ccccc1C(=O)c1cc2ccc(O)cc2oc1=O	.	.	.	.	.	.
Cc1onc(-c2ccccc2Cl)c1C(=O)NC1CCS(=O)(=O)C1 (stereo not drawn)	.	.	.	.	.	.
C=CCNC(=O)C(=O)NCC(c1ccc2c(c1)OCO2)N1CCN(c2ccc(F)cc2)CC1 (stereo not drawn)	.	.	.	/	/	.
COc1cc(/C=C2\CC(C(C)(C)C)C/C(=C\c3cc(OC)c(OC)c(OC)c3)C2=O)cc(OC)c1OC (stereo not drawn)	.	.	.[1.84 µM]	/	/	.
COc1ccc(C(=O)Nc2cccc(C(=O)NCc3ccco3)c2)cc1	.	12µM	.	/	.	.
CCCCOc1cccc(NC(=O)c2cccc(C(=O)Nc3cccc(OCCCC)c3)c2)c1	/	.	/	.	/	/
O=C(Nc1nc2ccc(Br)cc2s1)c1ccco1	1.3µM	3µM	0.63µM	/	/	?
C=CCN=Cc1c(C)[nH]n(-c2ccccc2)c1=O	.	?	3.5µM	?	.	.
C=CCn1c(SCC(=O)O)nnc1-c1cccc(Cl)c1	.	.	.	.	.	.
Cc1nc(NC(=O)c2ccco2)sc1-c1csc(Nc2ccc(Cl)cc2Cl)n1	.	?	.	.	.	.
